Screen size: about 300,000 compounds; about 65 (0.02%) were called active.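 How the source made its calls: active means lowest replicate activity score at least 50, where 100 means six control SD above control mean; inconclusive means lowest score under 50 but half or more replicates reach 50; inactive means the rest.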 This excerpt belongs to a sample that is enriched for actives.
Assay: polyadenylation inhibitors in yeast reporter cells, primary screen, luminescence, S. cerevisiae (AID 1875);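 further: yeast exposed to compound for 9 h at 30 °C; higher score means more reporter readthrough which indicates perturbed polyadenylation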
Conditions: S. cerevisiae SKY197-pL101 polyadenylation reporter, beta-gal luminescence; at 12 µM; hits give high values; efflux-impaired pdr1/pdr3 knockout yeast; score 100 = 6 SD above DMSO

Activity score, inactive:
CC(C)c1ccc(OCC(O)CN2CCN(c3ccccn3)CC2)cc1 (stereo not given) -11.9%, Cc1ccc(NC(=O)c2cc3ccccc3o2)cc1 -13.9%, Cc1ccc(CS(=O)(=O)CCC(=O)NCc2ccc(F)cc2)cc1 -0.106%, Cc1ccc(CNC(=O)CCCNC(=O)c2ccc(Cl)cc2)n1C -18.6%, CS(=O)(=O)N(CC(=O)N1CCc2ccccc2C1)c1ccc(Br)cc1 -7.16%, COC(=O)c1c(C)[nH]c(C(=O)/C=C/c2ccc(Cl)cc2)c1C -2.04%, COc1ccccc1OCc1ccc(C(=O)NC(C)c2ccccc2)o1 (stereo not given) 9.72%, COc1cccc(CNS(=O)(=O)c2cc3c(cc2C)n(C)c(=O)c(=O)n3C)c1 -4.51%, COc1ccc(NC(=O)COc2ccc(C(=O)c3ccc(F)cc3)cc2)cc1S(N)(=O)=O 7.67%, Cn1cc(S(=O)(=O)NC(c2ccccc2)c2ccccc2)c(=O)n(C)c1=O -1.67%, O=c1[nH]cnc(O)c1C(c1ccc(F)cc1)c1c(O)nc[nH]c1=O -1.62%, O=C(Cc1ccccc1)Nc1c(Cl)ccc2nsnc12 16.1%, O=C(COC(=O)Cc1ccccc1F)NNC(=O)c1ccc(Cl)cc1 0.16%, CN(C)Cc1ccccc1C1(O)c2ccccc2CSc2ccccc21 (stereo not given) -2.69%, CCOC(=O)c1nn(-c2ccccc2F)c2nc(Nc3ccccc3)cc(=O)n12 -12.8%, CC(OC(=O)CNC(=O)c1ccco1)C(=O)Nc1ccc(Cl)cn1 (stereo not given) -11.7%, CCCCn1c(N)c(N(CCOC)C(=O)c2cccc(OCc3ccccc3)c2)c(=O)[nH]c1=O -6.78%, Cc1ccc(S(=O)(=O)C2C(=O)NC3(C)CC2c2ccccc2O3)cc1 (stereo not given) 1.24%, COCCNC(=S)N1CCN(C)CC1 -14.8%, CCNC(=O)CC1C(=O)N(c2ccc(OC)cc2)C(=O)N1CCOC (stereo not given) 13.9%, Cc1ccc(NC(=O)C(C)c2cccc(C(=O)c3ccccc3)c2)cc1 (stereo not given) -5.58%, COc1ccc2oc(=N)c(C(=O)Nc3ccc(Br)cc3)cc2c1 0.299%, NC(N)=Nc1nc2ccc(Br)cc2c(=O)[nH]1 11.2%, CCN(CC)c1ccc(C(=O)Nn2c(C)nc3ccccc3c2=O)cc1 -0.748%, COC(=O)CSc1ccc2nnc(CCNS(=O)(=O)c3ccc(C)cc3)n2n1 6.76%, COc1ccc(C(=O)C2CCCN(C(=O)c3cc4nc(C)cc(C)n4n3)C2)cc1F (stereo not given) 4.72%, CC(=O)N1C(=O)/C(=C2\SC(=S)N(NC(=O)c3ccc(O)cc3)C2=O)c2ccccc21 -6.71%, COc1ccc(/C=N/Nc2nc(-c3ccc(C)cc3)c(C#N)c(=O)[nH]2)cc1 -16.1%, Cc1cc(C)c(OCC(=O)N(Cc2cccs2)C2CCS(=O)(=O)C2)c(C)c1 (stereo not given) 21.1%, COc1cccc(-n2c(=S)sc3c(=O)n(-c4ccccc4C)c(SCC(=O)O)nc32)c1 27.3%, Cc1ccc(-n2nc(N)c3c(=O)oc(N(C)C)nc32)cc1 -13.9%, CN(C)C(=O)c1ccc(NC(=O)c2ccccc2-c2ccccc2)cc1 -1.15%, COc1cc(CNc2ncn[nH]2)ccc1OCc1ccccc1C 5.71%, O=C(CCCCCn1c(=S)[nH]c2ccsc2c1=O)NC1CCCCC1 -14.5%, O=C1N(Cc2ccc3c(c2)OCO3)c2ccccc2C1(O)c1c[nH]c2ccccc12 (stereo not given) -1.62%, Cc1ccc(C(=O)N/C(=C\c2cn(C)c3ccccc23)C(=O)N2CCN(C)CC2)cc1 -4.13%, CC1CC(NC(=O)/C(C#N)=C/c2ccc[nH]2)CC(C)(C)C1 (stereo not given) -5.8%, O=C(NCc1ccccc1)C1=C[C@@H](c2ccc(C(F)(F)F)cc2)C[C@@H](OCc2ccc(CO)cc2)O1 4.63%, O=C(CN1CCOCC1)Nc1c2c(nc3c1CCC3)CCC2 1.76%, Cc1nnc(SC(C)C(=O)Nc2ccc(S(=O)(=O)NC3CCCCC3)cc2)s1 (stereo not given) -4.69%, O=C(c1[nH]ncc1-c1ccc(Cl)cc1)C1CO1 (stereo not given) 19.5%, COc1ccc(OC)c(NC(=O)CSc2nc(-c3ccccc3)cc(=O)[nH]2)c1 -4.65%, O=C(C1CCN(c2nnc(-n3cccc3)s2)CC1)N1CCc2ccccc2C1 9.11%, CCOc1ccc(N2CC(C(=O)NCc3ccccn3)CC2=O)cc1 (stereo not given) 9.19%, COc1ccc(N2CCN(CCNC(=O)c3nnc(Cc4c(F)cccc4Cl)o3)CC2)cc1 -12.7%, CC(C)(C)N(Cc1ccccc1)C(=O)COC(=O)CCc1c[nH]c2ccccc12 9.29%, S=C(c1ccc(-c2ccccc2)o1)N1CCCCC1 -23.1%, O=S(=O)(NCCc1ccc(Cl)cc1)c1cccs1 14.8%, O=C(NCCS(=O)(=O)N1CCN(c2ccccc2F)CC1)c1ccc(Br)o1 1.43%, CC(=O)Nc1ccc(NC(=O)CS(=O)(=O)c2cn(CC(=O)N3CCCCC3)c3ccccc23)cc1 4.41%, C#CCOCCOCCOCCNc1nc(N2CCN(C(=O)C([C@@H](C)CC)n3cc(C(N)COC(=O)C(F)(F)F)nn3)CC2)nc(N2CCN(C(=O)[C@H](CCCCN)n3cc(C(N)CC(C)C)nn3)CC2)n1 (stereo not given in full) -6.03%, CCc1c(C)nc2c(OC)cccc2c1Cl -37.6%, O=C(NCCCn1ccnc1)/C(=C\c1ccccc1F)NC(=O)c1ccccc1 11.1%, Clc1ccc(-c2nnc(-c3ccccc3)nc2N2CCSCC2)cc1 -11%, O=C(COc1coc(CN2CCN(c3ccccc3)CC2)cc1=O)N1CCc2ccccc21 -4.04%, COc1ccc(C(=O)N(Cc2ccccc2)c2ccc(C)cc2)cc1S(=O)(=O)N1CCOCC1 -2.8%, O=C(O)Cn1c(Cc2ccccc2)nc2ccccc21 -5.1%, CCOc1ccc(S(=O)(=O)NCc2ccc3c(c2)OCO3)cc1C 12.5%, Cn1c(N)c(C(=O)COC(=O)/C=C/c2ccc(OC(F)F)cc2)c(=O)n(C)c1=O 0.664%, O=C(Nc1ccccc1N1CCOCC1)c1ccc(OCc2cscn2)cc1 3%, CC(C)(C)C(=O)NC1CC2CCCC(C1)N2C(=O)Nc1ccccc1F (stereo not given) 0.739%, Cc1cccn2c(CN(C)C3CCCc4ccccc43)c(C(=O)N3CCOCC3)nc12 (stereo not given) 10.7%, CC(C)c1ccc(NC(=O)[C@@H](NC(=O)N2CC(=O)Nc3ccccc32)C(C)C)cc1 8.86%, COc1ccc2c(c1)N(C)/C(=C1/SC(=S)N(NC(C)=O)C1=O)S2 -0.22%, COc1cccc(NC(=O)CC(c2ccc(OC(C)C)cc2)c2ccccc2OC)c1 (stereo not given) 10.2%, COc1cc(/C=C/C(=O)OCC(=O)NC(=O)NCc2ccccc2)ccc1OCC#N -0.558%, COc1cccc(C(=O)Nc2nnc(S(=O)(=O)N3CCOCC3)s2)c1 16.5%, COc1ccc(C2Nc3ccccc3C(=O)N2c2ccc(Cl)cc2)cc1Cn1cc([N+](=O)[O-])cn1 (stereo not given) -9.63%, C/C(CC(=O)Nc1ccc(N(C)C)cc1)=N\NC(=O)c1ccccc1F -2.05%, CCN1C(=O)N[C@@H](CCc2ccccc2)C(C(=O)OC)=C1C -17.2%, CCOC(=O)N1CCN(CC(=O)n2c(C)c(C)c3ccccc32)CC1 -9.64%, Cc1ccc(NN=Nc2nc3c([nH]2)c(=O)n(C)c(=O)n3C)cc1 15.9%, N#Cc1ccc(S(=O)(=O)NCC(=O)OCC(=O)NCCc2ccccc2)cc1 3.63%, COc1cc(NS(=O)(=O)c2ccc(NC(=O)c3ccc([N+](=O)[O-])cc3)cc2)ncn1 -0.0482%, COc1ccccc1N1CCN(S(=O)(=O)c2ccc3c(c2)NC(=O)CS3)CC1 9.75%, Cc1ccc(NC(=O)CN2CCc3ccccc3C2)cc1C -2.27%, Cc1cccc(N(C(=O)c2sc(C)nc2C)C(C(=O)NCC2CCCO2)c2ccccc2)c1 (stereo not given) -7.81%, Cc1c(S(=O)(=O)N2CC(C)CC(C)C2)c(=O)n(C)c(=O)n1C (stereo not given) 11.6%, COc1ccc(Cl)cc1NC(=O)Cn1nc(-c2ccc(C)cc2)n(C)c1=S -3.37%, CC1(C)CCSC(/C=C/c2ccccc2)=N1 6.99%, C=CCN1C(=O)C2(OCCCO2)c2cccc(Cl)c21 -10.9%, O=C(NC(=S)Nc1cccc2c(O)cccc12)c1cccc(Br)c1 -27%, CCOc1ccc(C2c3[nH]c4ccccc4c3CCN2Cc2cccn2-c2ncccn2)cc1 (stereo not given) 0.986%, CSc1ncc(C(=O)Nc2ccc(C)cc2C)c(C)n1 2.7%, CCOc1ccc2sc(NS(=O)(=O)c3ccc(N)cc3)nc2c1 -8.96%, COc1cc(OC)c(-n2cc(-c3ccc(Cl)cc3)[nH]c2=O)cc1Cl -4.07%, CCN(CC)Cc1c(C(=O)N/N=C/c2cccc(OCc3ccc(F)cc3)c2)nnn1-c1nonc1N -15.4%, N#CCSc1nc2ccc(N3CCOCC3)cc2c(=O)n1CCc1ccccc1 -15.9%, COc1ccc(CCN(C)C(=O)C23CC4CC(CC(Cl)(C4)C2)C3)cc1OC 5.22%, N#C/C=C\Oc1ccc(Cl)cc1N -86.8%

Source: PubChem BioAssay AID1875 (Broad Institute, 2009)
